Results published in PubChem BioAssay (NCATS).
Inconclusive results are not listed. Activity calls are given as the source filed them. Unless noted, calls follow the shape of the full dose curve.

Assays:
[1] = target: Alpha-galactosidase (Coffea arabica) (UniProt Q42656); experiment: Counterscreen for Glucocerebrosidase Inhibitors: qHTS Assay for Coffee Bean alpha-Galactosidase at pH 4.5 (AID 957; active = well fitted curve in the direction sought with a large enough effect; an effect the other way counts as inactive or inconclusive;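 also: plate controls were enzyme alone for no effect and no enzyme for full effect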)
How it was run: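 Coffee bean enzyme (2 nM) with 80 uM 4-methylumbelliferyl alpha-D-galactopyranoside in 50 mM citric acid, 0.005% Tween-20, pH 4.5, 20 min at room temperature; compounds 0.7 nM–77 uM. Stopped at pH 10, fluorescence 365/440 nm; AC50 from Hill fits.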

[2] = qHTS for differential inhibitors of proliferation of Plasmodium falciparum line 3D7 (AID 1876; active = well fitted curve in the direction sought with a large enough effect; an effect the other way counts as inactive or inconclusive; also: potency is read from the fitted curve at half-maximal effect)
[3] = Validation screen for inhibitors of Lassa infection (AID 463096); also: % is scaled to controls: 0 for no effect and ±100 for the full control effect
[4] = Nrf2 qHTS screen for inhibitors: Validation (AID 493153; active = well fitted inhibition curve with a large enough effect in the main read-out, with a control signal flat, not every such curve was filed as active; as to activity change, negative = inhibition: % of control where 0% means no effect); conditions: Potency: luciferase luminescence; viability change: measured here: cytotoxicity max response
How it was run: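 A549 cells carrying ARE-firefly luciferase reporter, 5000 cells/well in 5% FBS OPTI-MEM, treated with compound over a concentration series for 18-24 h at 37 C. Luciferase luminescence gave Nrf2 activity; CellTiter-Fluor fluorescence gave viability.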

[5] = Inducers of the Endoplasmic Reticulum Stress Response (ERSR) in human glioma: Validation (AID 504836; active = well fitted curve in the direction sought with a large enough effect; an effect the other way counts as inactive or inconclusive; also: 0% is about no effect)
How it was run: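 ERSR induction read as luciferase luminescence (Bright-Glo, 10 min at room temperature) in stably transfected human U87-MG glioma cells exposed to compounds for 16 h, using GRP78 as sensor.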

[6] = qHTS for Inhibitors of ATXN expression: Validation (AID 588378; active = well fitted curve in the direction sought with a large enough effect; an effect the other way counts as inactive or inconclusive; also: % is scaled to controls: 0 for no effect and ±100 for the full control effect; nearly all actives have a fitted effect of over 75% in size)
How it was run: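 Validation of ATXN2 expression inhibitors uses a cell-based luciferase fusion reporter in HEK293 cells, with 24 h compound exposure and paired viability (fluorescence) and reporter (luminescence) end-point reads.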

[7] = target: Peroxisome proliferator-activated receptor delta (Homo sapiens) (UniProt Q03181); experiment: qHTS assay for small molecule agonists of peroxisome proliferator-activated receptor delta signaling (AID 588534);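 also: 0% = DMSO basal wells and 100% = positive control agonist at 10 µM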
How it was run: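 Cells carrying a PPAR-delta beta-lactamase reporter were treated with compounds for 18 h at 37 °C in agonist mode. CCF4 fluorescence was read after 2 h; EC50 and efficacy from Hill fits.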

[8] = qHTS assay for small molecule activators of the p53 signaling pathway (AID 651743; active = well fitted activation curve with a large enough effect in the signal ratio, not every such curve was filed as active; the % refers to the signal ratio; also: potency is read from the fitted curve at half-maximal effect); conditions: HCT-116 p53RE-bla, beta-lactamase FRET ratio, 16 h; activation: stronger effect = higher value
How it was run: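 Read-out is fluorescence intensity from the LiveBLAzer B/G FRET substrate, added for 2 hours at room temperature after HCT-116 p53RE-bla cells had been incubated with compounds for 16 hours at 37 C.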

[9] = qHTS assay to identify small molecules that stimulate interleukin-8 (IL-8) secretion (AID 651758; active = well fitted activation curve with a large enough effect in the signal ratio; the % refers to the signal ratio; also: potency is read from the fitted curve at half-maximal effect)
How it was run: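 Secreted IL-8 measured by TR-FRET sandwich (cryptate and XL665 antibodies) from THP-1 cells exposed to compound overnight (16 hrs, 37 C).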

[10] = target: Nuclear receptor ROR-gamma (Homo sapiens) (UniProt P51449); experiment: qHTS assay for small molecule antagonists of the retinoid-related orphan receptor gamma (ROR-gamma) signaling pathway (AID 651802; active = well fitted curve in the direction sought with a large enough effect; an effect the other way counts as inactive or inconclusive; also: potency is read from the fitted curve at half-maximal effect; nearly all actives have a fitted effect of over 60% in size)
How it was run: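 CHO cells with TET-inducible ROR-gamma and RORE-luciferase reporter, dosed then doxycycline-induced. After 16 h at 37C, One-Glo luminescence read; decreased signal indicates antagonism.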

[11] = target: Arylsulfatase A (Homo sapiens) (UniProt P15289); experiment: qHTS screen for enhancers of Arylsulfatase A (ASA1): LOPAC Validation Assay (AID 720538; active = well fitted curve in the direction sought with a large enough effect; an effect the other way counts as inactive or inconclusive; also: 0% is about no effect)
How it was run: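 First, ASA-I179S fibroblasts from an MLD patient adhered for 6 hrs. Next, compounds were added for 48h. Then pNCS substrate (0.5mM final) with lysis buffer reacted 14h at room temperature before NaOH stop and fluorescence measurement.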

[12] = qHTS for Inhibitors of the Functional Ribonucleoprotein Complex (vRNP) of Lassa (LASV) Arenavirus: Viability assay - alamar blue signal for LASV Primary Screen (AID 1347083; calls by dose curve; tested in HEK293 reporter line; also: nearly all actives have a fitted effect of over 80% in size; also: potency is read from the fitted curve at half-maximal effect)
[13] = qHTS for Inhibitors of the Functional Ribonucleoprotein Complex (vRNP) of Lymphocytic Choriomeningitis Arenaviruses (LCMV): Viability assay - alamar blue signal for LCMV Primary Screen (AID 1347085; calls by dose curve; tested in HEK293 reporter line; also: nearly all actives have a fitted effect of over 80% in size; also: potency is read from the fitted curve at half-maximal effect)
[14] = Primary qHTS for inhibitors of SARS-S pseudo-typed particle cell entry (AID 1479145); also: nearly all actives have a fitted effect of over 45% in size; as to activity change, negative = inhibition: % is scaled to controls: 0 for no effect and ±100 for the full control effect
[15] = Primary qHTS for Huh7 cytotoxicity: counterscreen for inhibitors of MERS-S pseudotyped particle cell entry (AID 1479147); conditions: outcome: dose series up to 57.1 µM unless noted
[16] = Primary qHTS for inhibitors of MERS-S pseudo-typed particle cell entry (AID 1479149); also: nearly all actives have a fitted effect of over 60% in size
[17] = Primary qHTS for Vero E6 cytotoxicity: counterscreen for inhibitors of SARS-S pseudo-typed particle cell entry (AID 1479150); conditions: outcome: dose series up to 57.1 µM unless noted
[18] = Cytotoxicity counterscreen for inhibitors of SARS-CoV-2 cell entry (AID 1645845); also: nearly all actives have a fitted effect of over 50% in size
How it was run: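 48 h compound treatment (after 1 h preincubation), HEK293-ACE2 cells, 37 C/5% CO2; ATP luminescence endpoint; normalized to cell wells and media blanks.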

[19] = Primary qHTS to identify inhibitors of SARS-CoV-2 cell entry (AID 1645846); conditions: activity change, negative = inhibition: at 57.1 µM (top of the series) unless noted; also: nearly all actives have a fitted effect of over 45% in size; also: potency is read from the fitted curve at half-maximal effect
How it was run: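 Data are normalized to wells receiving SARS-CoV-2-S pseudoparticles and those given bald particles. Entry signal was luciferase luminescence in stable hACE2 Expi293F cells, 48 hr post-infection, after 1 hr compound pretreatment.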

[20] = Confirmatory qHTS for VERO E6 Cytotoxicity Assay: Counterscreen for SARS-CoV-2 CPE Assay (AID 1508605); also: % is scaled to controls: 0 for no effect and ±100 for the full control effect; nearly all actives have a fitted effect of over 60% in size
[21] = Confirmatory qHTS to identify inhibitors of SARS-CoV-2 cell entry (AID 1645844); also: potency is read from the fitted curve at half-maximal effect; nearly all actives have a fitted effect of over 45% in size
How it was run: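 Luminescence from a luciferase reporter, read 48 hr after pseudotyped-particle addition, gives entry signal, normalised to spike-bearing PP wells and bald PP lacking fusion protein wells. Cells are Expi293F stably expressing human ACE2, compound-pretreated 1 hr.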

[22] = VSVG counterscreen qHTS to identify inhibitors of SARS-CoV-2 cell entry (AID 1645847); also: potency is read from the fitted curve at half-maximal effect; nearly all actives have a fitted effect of over 65% in size
How it was run: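 Counterscreen using VSV-G (not spike) pseudotyped MLV particles on ACE2-expressing Expi293F cells after 1 h compound preincubation; infection ran 48 h at 37 °C. Data normalized to VSV-G PP and bald-PP wells.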

[23] = target: Bile acid receptor (Homo sapiens) (UniProt Q96RI1); experiment: qHTS assay for small molecule agonists of farnesoid X receptor signaling (AID 588527); conditions: HEK293T FXR-UAS-bla, beta-lactamase ratio, 16 h; activation: stronger effect = higher value;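 also: 0% = vehicle basal and 100% = reference agonist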
How it was run: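 Agonist-mode beta-lactamase reporter in GeneBLAzer FXR-UAS-bla HEK293T cells, titration up to 92 uM, 16 h exposure at 37 C, CCF4 fluorescence. Response scaled to DMSO (0%) and 100 uM chenodeoxycholic acid (100%), then Hill-fitted for EC50 and efficacy.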

Chain of Peroxisome proliferator-activated receptor delta (Homo sapiens) (Q03181 whole entry, looked up): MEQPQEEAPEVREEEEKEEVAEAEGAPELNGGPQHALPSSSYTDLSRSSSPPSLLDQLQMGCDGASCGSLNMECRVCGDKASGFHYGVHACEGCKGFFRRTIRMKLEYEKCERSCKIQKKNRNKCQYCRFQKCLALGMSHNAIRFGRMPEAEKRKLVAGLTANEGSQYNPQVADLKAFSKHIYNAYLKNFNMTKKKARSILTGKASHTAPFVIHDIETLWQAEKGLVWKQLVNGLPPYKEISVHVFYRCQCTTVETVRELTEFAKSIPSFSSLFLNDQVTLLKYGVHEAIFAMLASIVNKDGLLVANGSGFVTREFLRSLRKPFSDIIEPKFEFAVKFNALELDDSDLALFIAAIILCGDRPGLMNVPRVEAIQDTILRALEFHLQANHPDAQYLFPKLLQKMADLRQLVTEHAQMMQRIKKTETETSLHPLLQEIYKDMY
Chain of Nuclear receptor ROR-gamma (Homo sapiens) (P51449 whole entry, looked up): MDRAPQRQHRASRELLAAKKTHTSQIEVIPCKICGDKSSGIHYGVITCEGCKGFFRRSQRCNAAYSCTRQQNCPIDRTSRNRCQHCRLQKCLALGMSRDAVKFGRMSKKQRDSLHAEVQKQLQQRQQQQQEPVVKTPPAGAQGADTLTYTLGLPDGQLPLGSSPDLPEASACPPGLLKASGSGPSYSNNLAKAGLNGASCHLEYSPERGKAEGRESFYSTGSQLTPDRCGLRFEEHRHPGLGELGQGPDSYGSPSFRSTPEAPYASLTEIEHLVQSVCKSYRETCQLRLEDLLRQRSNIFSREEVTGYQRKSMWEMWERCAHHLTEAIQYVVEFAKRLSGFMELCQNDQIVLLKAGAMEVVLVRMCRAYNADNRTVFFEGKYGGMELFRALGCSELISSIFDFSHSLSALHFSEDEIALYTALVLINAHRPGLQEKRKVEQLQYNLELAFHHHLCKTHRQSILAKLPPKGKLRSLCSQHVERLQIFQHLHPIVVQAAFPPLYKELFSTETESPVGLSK
Chain of Arylsulfatase A (Homo sapiens) (P15289 whole entry, looked up): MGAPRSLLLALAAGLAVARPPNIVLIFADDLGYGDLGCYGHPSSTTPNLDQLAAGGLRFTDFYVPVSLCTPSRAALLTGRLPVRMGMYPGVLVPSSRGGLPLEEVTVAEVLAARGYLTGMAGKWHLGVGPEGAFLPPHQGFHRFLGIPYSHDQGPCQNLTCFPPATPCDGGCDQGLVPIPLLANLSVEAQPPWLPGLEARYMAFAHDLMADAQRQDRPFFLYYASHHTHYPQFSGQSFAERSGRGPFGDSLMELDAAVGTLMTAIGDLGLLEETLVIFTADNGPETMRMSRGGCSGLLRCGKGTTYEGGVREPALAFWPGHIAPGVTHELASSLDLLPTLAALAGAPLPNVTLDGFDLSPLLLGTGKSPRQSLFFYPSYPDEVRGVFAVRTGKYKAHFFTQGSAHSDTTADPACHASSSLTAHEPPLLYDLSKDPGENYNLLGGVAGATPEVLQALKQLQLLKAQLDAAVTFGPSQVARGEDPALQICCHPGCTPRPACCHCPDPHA
Chain of Bile acid receptor (Homo sapiens) (Q96RI1 whole entry, looked up): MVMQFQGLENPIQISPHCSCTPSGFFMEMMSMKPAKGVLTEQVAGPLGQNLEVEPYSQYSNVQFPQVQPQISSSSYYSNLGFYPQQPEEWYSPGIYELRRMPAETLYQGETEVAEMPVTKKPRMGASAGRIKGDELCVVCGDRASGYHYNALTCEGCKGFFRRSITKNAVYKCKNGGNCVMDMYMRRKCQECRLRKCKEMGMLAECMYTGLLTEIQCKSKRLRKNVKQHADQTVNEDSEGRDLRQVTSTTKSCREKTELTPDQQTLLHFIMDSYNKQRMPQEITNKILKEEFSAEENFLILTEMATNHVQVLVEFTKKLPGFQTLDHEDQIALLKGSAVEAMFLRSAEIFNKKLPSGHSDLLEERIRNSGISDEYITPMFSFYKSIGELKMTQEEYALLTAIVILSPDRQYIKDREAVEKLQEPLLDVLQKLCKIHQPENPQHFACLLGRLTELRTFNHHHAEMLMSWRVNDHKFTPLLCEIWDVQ
Chain of Alpha-galactosidase (Coffea arabica) (Q42656 whole entry, looked up): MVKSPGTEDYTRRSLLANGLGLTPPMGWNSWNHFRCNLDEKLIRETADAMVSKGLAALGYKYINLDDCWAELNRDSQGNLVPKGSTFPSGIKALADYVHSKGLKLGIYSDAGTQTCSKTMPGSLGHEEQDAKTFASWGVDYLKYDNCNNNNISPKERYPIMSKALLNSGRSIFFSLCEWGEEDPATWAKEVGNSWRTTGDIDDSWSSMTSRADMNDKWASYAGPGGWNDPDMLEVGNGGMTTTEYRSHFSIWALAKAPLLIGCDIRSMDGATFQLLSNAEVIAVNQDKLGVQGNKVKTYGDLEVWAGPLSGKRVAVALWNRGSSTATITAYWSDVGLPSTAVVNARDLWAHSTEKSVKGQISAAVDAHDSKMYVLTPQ

NC(=O)c1ncn([C@@H]2O[C@H](CO)[C@@H](O)[C@H]2O)n1
inactive: outcome [1] | Potency [3] | Potency [4] | outcome [5] | Potency [6] | Potency [7] | Potency [11] | Potency [12] | Potency [13] | Potency [14] | outcome [15] | Potency [16] | outcome [17] | Potency [18]
active: Potency [2] 8.91 µM | Potency [8] 31.6 µM | Potency [9] 66.8 µM | Potency [10] 18.8 µM
7.17%: viability change [4]
-11.7%: activity change, negative = inhibition [19]

CC(=O)OCC(=O)[C@@]12OC(C)(C)O[C@@H]1C[C@H]1[C@@H]3C[C@H](F)C4=CC(=O)C=C[C@]4(C)[C@@]3(F)[C@@H](O)C[C@@]12C
inactive: Potency [12] | Potency [13] | Potency [14] | outcome [15] | Potency [16] | outcome [17] | Potency [18] | Potency [19]

CN(C)CCN1C(=O)c2cccc3cc(N)cc(c23)C1=O
active: Potency [12] 7.69 µM | Potency [13] 6.85 µM | Potency [19] 7.08 µM

COc1cc(C(=O)NC2CCN(C)CC2)ccc1Nc1ncc2c(n1)N(C1CCCC1)CCC(=O)N2C(C)C
active: Potency [12] 27.3 µM | Potency [13] 15.3 µM | Potency [19] 31.6 µM

O=C(N[C@@H](c1ccccc1)[C@@H]1CCCCN1)c1cccc(C(F)(F)F)c1Cl
active: Potency [12] 0.0243 µM | Potency [13] 0.0086 µM
inactive: Potency [20] | Potency [18]

CNC(=O)c1ccccc1Nc1nc(Nc2ccc(N3CCOCC3)cc2OC)ncc1Cl
inactive: Potency [18]
active: Potency [12] 4.85 µM | Potency [13] 2.73 µM

N#Cc1c(NC(=O)c2cccc3ccccc23)sc2c1CCCC2
active: Potency [12] 0.769 µM | Potency [13] 1.09 µM | Potency [21] 1.08 µM | Potency [22] 0.764 µM
-63.8%: activity change, negative = inhibition [19]

CC(C=CC1=C(C)CCCC1(C)C)=CC=CC(C)=CC(=O)Nc1ccc(O)cc1
inactive: activation [23] 2.75% | Potency [7]
active: Potency [12] 44.4 µM | Potency [13] 44.4 µM
